The OligoGym collection

Each sequence was assayed against C11orf53 (assay: pooled miR-30 sensor sort-seq; sequence = guide strand). Settings: shRNA.
Further: reference of the scale not given here.

Row | Sequence | sensor-assay potency score (higher = more potent)
1 | TAAATAGGAAGTGAGCTGGGTC | 0.00724
2 | TCTGACACCGTAGTAACCTGAC | 0.0785
3 | TTATTCTGAAAATCCAGTCCTG | 0.403
4 | TTTGACACCGTCATGAAAGGGG | 0.41
5 | TTCTGACACCGTAGTAACCTGA | -0.43
6 | TGACACACCTAAAACAATCTTT | 0.469
7 | TCGTCCACTAACAAAGAGCAGC | -0.909
8 | TCAGATAAGAAAGATCTTCTGA | 0.556
9 | TATTCTGAAAATCCAGTCCTGA | -0.0201
10 | TAGGTCATTTGACACCGTCATG | -1.72
11 | TTTACTGTTGTGGAAGTCTGAG | -0.231
12 | TTACTGTTGTGGAAGTCTGAGT | -0.608

What follows are sequences tested against C11orf54 in the same assay as above. Settings: shRNA.

Row | Sequence | sensor-assay potency score (higher = more potent)
13 | TTATTCACTTCTTCATCAGAGT | -0.552
14 | ATAAGTAAGGCACACCTCCAAC | -1.21
15 | TCTGAAATGGACCTGCTCCTGC | -0.481
16 | ATAAACTCAGAATTGAACCCGA | 0.903
17 | TATTCCACTATATCTGGAGTAG | -0.318
18 | TAAACTCAGAATTGAACCCGAG | 0.00773
19 | TTTTATTCAGATCATAAACTTT | -0.546
20 | TGGAGTAGTGTCATAATGGTAG | -0.457
21 | TTTCTCACTGTATTTCTCCAGT | -0.237
22 | TTCTTCATCAGAGTTCAAGGGG | 0.466
23 | TTTCATTTCATAAAAATGCAAC | -0.462

The sequences below were run against C12orf42 in the same assay as above. Settings: shRNA.

Row | Sequence | sensor-assay potency score (higher = more potent)
24 | TTCATGTGATTAATGAATCTGG | 0.286
25 | TTTATTAACCTCTTGGAGGGGA | 0.548
26 | TCGAGCTCTGTGTTACTCGGGC | -0.424
27 | TTAGGTCTTGTGTGTCTACTGA | 0.176
28 | TGTGCTTACAGAACACCTGGGG | 0.85
29 | TAGGTCTTGTGTGTCTACTGAT | -0.227
30 | TCTTGTGTGTCTACTGATGTGT | 0.434
31 | TCTGCTTTGGATGTCGTCGGGG | -0.507
32 | TTCATAACAAGGGATGTGCTTT | -0.454
33 | TGATTAATGAATCTGGAGCAGG | -0.678

Each sequence was assayed against C13orf33 in the same assay as above. Settings: shRNA.

Row | Sequence | sensor-assay potency score (higher = more potent)
34 | TAATAAAGAACAACATTGGTTT | -0.342
35 | TTTATAATCACAGTAGTTGGTC | 0.0911
36 | TTGCTCAATATAGTTTCCCTGT | -0.333
37 | TTGATGTAGCTGCTGAGGCGGT | -0.889
38 | TTAATAAAGAACAACATTGGTT | -0.331
